Experimental findings from the supplement of paper PMC8007513 are described below.

Counter-ions that a name gives are not always drawn. ± gives the standard error. Out of some 1,300 compounds screened, about 130 (10%) showed an effect of 50% or more. The full list was thinned out, with strong results kept by preference.

The experiment deals with Trichoderma virens ATCC 9645. Nature of the experiment: growth yield (OD600) with compound + IPBC relative to untreated control; higher = less growth inhibition. To be noted: compound concentration: 100 uM, IPBC concentration: 200 ng/ml. Summed up:
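Trichoderma virens ATCC 9645 spores from 7-day potato dextrose agar plates were suspended in potato dextrose broth at 15,000 spores ml^−1. Aliquots of 100 μl with library compounds at 100 μM final, with or without a co-applied biocide at 200 ng ml^−1, were grown in 96-well plates at 30 °C. OD600 was read at 40 h and 72 h on a BioTek EL800. Growth is expressed relative to the control without either agent, as means of duplicate screens.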

Turning to `OC(CCN1CCCCC1)(c1ccccc1)C1CCCCC1` (stereo not drawn) [Trihexyphenidyl-D,L Hydrochloride] + CCCCNC(=O)OCC#CI [3-iodo-2-propynyl butylcarbamate (IPBC)], the growth yield is 101 ± 16% (40 h) and 102 ± 8.6% (72 h).
`COC(=O)Nc1nc2cc(C(=O)c3cccs3)ccc2[nH]1` [Nocodazole] + CCCCNC(=O)OCC#CI [3-iodo-2-propynyl butylcarbamate (IPBC)]: the growth yield stood at 107 ± 2.9% (40 h) and 109 ± 1.1% (72 h).
Take `CN(C)CCCOc1nn(Cc2ccccc2)c2ccccc12` [Benzydamine hydrochloride] + CCCCNC(=O)OCC#CI [3-iodo-2-propynyl butylcarbamate (IPBC)]: the growth yield reads like this: (40 h) 65.8 ± 2.2%; (72 h) 88.4 ± 2.2%.
With `CC(=O)Nc1ccc(O)cc1` [Acetaminophen] + CCCCNC(=O)OCC#CI [3-iodo-2-propynyl butylcarbamate (IPBC)], the growth yield was 105 ± 20% (40 h) and 103 ± 14% (72 h).
For the compound `CC(C)[N+](C)(CCOC(=O)C1c2ccccc2Oc2ccccc21)C(C)C` [Propantheline bromide] + CCCCNC(=O)OCC#CI [3-iodo-2-propynyl butylcarbamate (IPBC)], the growth yield came out at 78.8 ± 3.2% (40 h) and 89.1 ± 3.6% (72 h).
With `CC(=O)N[C@@H](CC(C)C)C(=O)O` [N-Acetyl-L-leucine] + CCCCNC(=O)OCC#CI [3-iodo-2-propynyl butylcarbamate (IPBC)], the growth yield (40 h) worked out at 86.57 ± 0.16% and the growth yield (72 h) was found to be 93.8 ± 2.3%.
`C[C@]12CC[C@@H]3c4ccc(OS(=O)(=O)O)cc4CC[C@H]3[C@@H]1CCC2=O` [Estropipate] + CCCCNC(=O)OCC#CI [3-iodo-2-propynyl butylcarbamate (IPBC)]: the growth yield was determined as 87 ± 1.6% (40 h) and 89.7 ± 2% (72 h).
As for `Oc1c(Cl)cc(Cl)c(Cl)c1Cc1c(O)c(Cl)cc(Cl)c1Cl` [Hexachlorophene] + CCCCNC(=O)OCC#CI [3-iodo-2-propynyl butylcarbamate (IPBC)], the growth yield amounted to 19.4 ± 4.8% (40 h) and 80.2 ± 2.6% (72 h).
Turning to `CC(C)C(=O)OCC(=O)[C@@]12O[C@H](C3CCCCC3)O[C@@H]1C[C@H]1[C@@H]3CCC4=CC(=O)C=C[C@]4(C)[C@H]3[C@@H](O)C[C@@]12C` [Ciclesonide] + CCCCNC(=O)OCC#CI [3-iodo-2-propynyl butylcarbamate (IPBC)], the growth yield by setting is: (40 h) 107 ± 6.8%; (72 h) 103 ± 5.8%.
For the compound `CC(C)CC(=O)N[C@H](C(=O)N[C@H](C(=O)N[C@@H](CC(C)C)[C@@H](O)CC(=O)N[C@@H](C)C(=O)N[C@@H](CC(C)C)[C@@H](O)CC(=O)O)C(C)C)C(C)C` [Pepstatin A] + CCCCNC(=O)OCC#CI [3-iodo-2-propynyl butylcarbamate (IPBC)], the growth yield by setting is: (40 h) 96.4 ± 11%; (72 h) 103 ± 6.7%.
`CN[C@@H]1[C@H](O[C@H]2[C@H](O[C@H]3[C@H](O)[C@@H](O)[C@H](N=C(N)N)[C@@H](O)[C@@H]3N=C(N)N)O[C@@H](C)[C@]2(O)C=O)O[C@@H](CO)[C@H](O)[C@H]1O` [Streptomycin sulfate] + CCCCNC(=O)OCC#CI [3-iodo-2-propynyl butylcarbamate (IPBC)]: the growth yield turned out to be 101 ± 3.8% (40 h) and 99.9 ± 1.1% (72 h).
`Cc1ccc(Cl)c(Nc2ccccc2C(=O)O)c1Cl` [Meclofenamic acid sodium salt monohydrate] + CCCCNC(=O)OCC#CI [3-iodo-2-propynyl butylcarbamate (IPBC)]: the growth yield is, setting by setting: (40 h) 71.3 ± 1.4%; (72 h) 85.3 ± 1.8%.
Turning to `O=C(O)COC(=O)Cc1ccccc1Nc1c(Cl)cccc1Cl` [Aceclofenac] + CCCCNC(=O)OCC#CI [3-iodo-2-propynyl butylcarbamate (IPBC)], the growth yield reads like this: (40 h) 79.9 ± 0.48%; (72 h) 95.9 ± 1.7%.
For `O=C(O)Cc1ccccc1Nc1c(Cl)cccc1Cl` [Diclofenac sodium] + CCCCNC(=O)OCC#CI [3-iodo-2-propynyl butylcarbamate (IPBC)], in that order: 44.79 ± 0.32% and 74.7 ± 1.5%.
Take `O=C(CCCCCCC(=O)Nc1ccccc1)NO` [Vorinostat] + CCCCNC(=O)OCC#CI [3-iodo-2-propynyl butylcarbamate (IPBC)]: the growth yield is, setting by setting: (40 h) 107 ± 9.5%; (72 h) 99.5 ± 3.9%.
Taken in the same sequence, the figures for `COc1cc2nc(N3CCN(C(=O)c4ccco4)CC3)nc(N)c2cc1OC` [Prazosin hydrochloride] + CCCCNC(=O)OCC#CI [3-iodo-2-propynyl butylcarbamate (IPBC)] were 84.82 ± 0.32% and 92.6 ± 1.1%.
For the compound `OCCOCCN1CCN(C2=Nc3ccccc3Sc3ccccc32)CC1` [Quetiapine hemifumarate] + CCCCNC(=O)OCC#CI [3-iodo-2-propynyl butylcarbamate (IPBC)], the growth yield by setting is: (40 h) 72.75 ± 0.64%; (72 h) 85.7 ± 3.2%.
With `CN(C)CC/C=C1/c2ccccc2Sc2ccc(Cl)cc21` [Chlorprothixene hydrochloride] + CCCCNC(=O)OCC#CI [3-iodo-2-propynyl butylcarbamate (IPBC)], the growth yield runs as follows: (40 h) 24.5 ± 7.9%; (72 h) 83.6 ± 8.9%.
In the case of `CN(C)CCOC(c1ccc(Cl)cc1)c1ccccn1` (stereo not drawn) [Carbinoxamine maleate salt] + CCCCNC(=O)OCC#CI [3-iodo-2-propynyl butylcarbamate (IPBC)], the growth yield was 103 ± 9.4% (40 h) and 102 ± 4.9% (72 h).
Regarding `CN(C)CCOC1=Cc2ccccc2Sc2ccc(Cl)cc21` [Zotepine] + CCCCNC(=O)OCC#CI [3-iodo-2-propynyl butylcarbamate (IPBC)], the growth yield (40 h) is 38.6 ± 0.16% and the growth yield (72 h) was found to be 97.7%.
Taken in the same sequence, the figures for `CN(C)CCC=C1c2ccccc2C=Cc2ccccc21` [Cyclobenzaprine hydrochloride] + CCCCNC(=O)OCC#CI [3-iodo-2-propynyl butylcarbamate (IPBC)] were 65.1% and 88.41 ± 0.73%.
On to `OCCN1CCN(CC/C=C2/c3ccccc3Sc3ccc(Cl)cc32)CC1` [Zuclopenthixol dihydrochloride] + CCCCNC(=O)OCC#CI [3-iodo-2-propynyl butylcarbamate (IPBC)], for which the growth yield by setting is: (40 h) 4.92 ± 0.16%; (72 h) 3.57 ± 0.21%.
Take `CN(C)CC/C=C1\c2ccccc2CSc2ccccc21` [Dosulepin hydrochloride] + CCCCNC(=O)OCC#CI [3-iodo-2-propynyl butylcarbamate (IPBC)]: the growth yield is, setting by setting: (40 h) 77.5%; (72 h) 99 ± 1.1%.
With `COc1ccccc1Oc1c(NS(=O)(=O)c2ccc(C(C)(C)C)cc2)nc(-c2ncccn2)nc1OCCO` [Bosentan] + CCCCNC(=O)OCC#CI [3-iodo-2-propynyl butylcarbamate (IPBC)], the growth yield by setting is: (40 h) 117 ± 2.4%; (72 h) 114 ± 5.8%.
As to `Clc1ccc2c(c1)C(N1CCNCC1)=Nc1ccccc1O2` [Amoxapine] + CCCCNC(=O)OCC#CI [3-iodo-2-propynyl butylcarbamate (IPBC)], the growth yield amounted to 81.3 ± 6% (40 h) and 99.9 ± 7% (72 h).
`CCOC(=O)[C@@](C)(N)Cc1ccc(O)c(O)c1` [Methyldopate hydrochloride] + CCCCNC(=O)OCC#CI [3-iodo-2-propynyl butylcarbamate (IPBC)]: the growth yield reads like this: (40 h) 110 ± 6%; (72 h) 106 ± 6.2%.
Turning to `CC12CC3CC(C)(C1)CC(N)(C3)C2` [Memantine Hydrochloride] + CCCCNC(=O)OCC#CI [3-iodo-2-propynyl butylcarbamate (IPBC)], the growth yield by setting is: (40 h) 109 ± 3%; (72 h) 108 ± 4.2%.
For `CC(C)(C)NC[C@H](O)COc1ccccc1C1CCCC1` [Penbutolol sulfate] + CCCCNC(=O)OCC#CI [3-iodo-2-propynyl butylcarbamate (IPBC)], in that order: 74.8 ± 6.2% and 91.56 ± 0.73%.
In the case of `O=C1CCC(N2C(=O)c3ccccc3C2=O)C(=O)N1` (stereo not drawn) [Thalidomide] + CCCCNC(=O)OCC#CI [3-iodo-2-propynyl butylcarbamate (IPBC)], the growth yield runs as follows: (40 h) 95.3 ± 3.2%; (72 h) 101 ± 4.4%.
On to `O=C1NCN(c2ccccc2)C12CCN(CCCC(c1ccc(F)cc1)c1ccc(F)cc1)CC2` [Fluspirilen] + CCCCNC(=O)OCC#CI [3-iodo-2-propynyl butylcarbamate (IPBC)], for which the growth yield by setting is: (40 h) 99.4 ± 6.3%; (72 h) 118 ± 4.2%.
On to `Cc1cccc(C)c1NC(=O)CN1CCN(CCCC(c2ccc(F)cc2)c2ccc(F)cc2)CC1` [Lidoflazine] + CCCCNC(=O)OCC#CI [3-iodo-2-propynyl butylcarbamate (IPBC)], for which the growth yield reads like this: (40 h) 10.3 ± 1.1%; (72 h) 78.6 ± 7.7%.
For the compound `COc1ccccc1OCC(O)CN1CCN(CC(=O)Nc2c(C)cccc2C)CC1` (stereo not drawn) [Ranolazine] + CCCCNC(=O)OCC#CI [3-iodo-2-propynyl butylcarbamate (IPBC)], the growth yield (40 h) came out at 89.7 ± 2.4% and the growth yield (72 h) was determined as 94.2 ± 2.7%.
Consider `CO/N=C1\CN(c2nc3c(cc2F)c(=O)c(C(=O)O)cn3C2CC2)CC1CN` (stereo not drawn) [Gemifloxacin mesylate] + CCCCNC(=O)OCC#CI [3-iodo-2-propynyl butylcarbamate (IPBC)], for which the growth yield (40 h) was found to be 103 ± 17% and the growth yield (72 h) is 104 ± 11%.
Regarding `CNCC(O)c1ccc(OC(=O)C(C)(C)C)c(OC(=O)C(C)(C)C)c1` (stereo not drawn) [Dipivefrin hydrochloride] + CCCCNC(=O)OCC#CI [3-iodo-2-propynyl butylcarbamate (IPBC)], the growth yield reads like this: (40 h) 79.4 ± 1.3%; (72 h) 88.83 ± 0.1%.
Taken in the same sequence, the figures for `C[C@]12CCC(=O)C(O)=C1CC[C@@H]1[C@@H]2CC[C@]2(C)C(=O)CC[C@@H]12` [Formestane] + CCCCNC(=O)OCC#CI [3-iodo-2-propynyl butylcarbamate (IPBC)] were 71.5 ± 3.8% and 91.2 ± 1.1%.
Taken in the same sequence, the figures for `N[C@@H]1CONC1=O` [D-cycloserine] + CCCCNC(=O)OCC#CI [3-iodo-2-propynyl butylcarbamate (IPBC)] were 86.2 ± 1.1% and 90.3 ± 1.8%.
For `COc1ccc2[nH]cc(CCNC(C)=O)c2c1` [Melatonin] + CCCCNC(=O)OCC#CI [3-iodo-2-propynyl butylcarbamate (IPBC)], in that order: 82.9 ± 4.1% and 92.3 ± 4%.
For the compound `CCCCCNC(=N)N/N=C/c1c[nH]c2ccc(OC)cc12` [Tegaserod maleate] + CCCCNC(=O)OCC#CI [3-iodo-2-propynyl butylcarbamate (IPBC)], the growth yield reads like this: (40 h) 5.4%; (72 h) 5.24 ± 0.21%.
Taken in the same sequence, the figures for `CC(C)(C)NCC(O)COc1cccc2c1CC(O)C(O)C2` (stereo not drawn) [Nadolol] + CCCCNC(=O)OCC#CI [3-iodo-2-propynyl butylcarbamate (IPBC)] were 102 ± 19% and 100 ± 10%.
